The sample as a whole holds a higher share of hits than the screen did.
RORgamma inh – blocks mouse ROR gamma transcriptional activity; P51450; Drosophila S2 Gal4-RORgamma UAS-luciferase reporter, 20 h; Potency, µM (series often up to 53.6 µM), for inactives: top-dose activity change, negative = inhibition, most hits filed as inhibitors; 310,000 compounds, 5.4% hits; also: potency is read from the fitted curve at half-maximal effect; % is scaled to controls: 0 for no effect and ±100 for the full control effect; nearly all actives have a fitted effect of over 60% in size
Target sequence (P51450 whole entry, looked up, the tested form may be a part): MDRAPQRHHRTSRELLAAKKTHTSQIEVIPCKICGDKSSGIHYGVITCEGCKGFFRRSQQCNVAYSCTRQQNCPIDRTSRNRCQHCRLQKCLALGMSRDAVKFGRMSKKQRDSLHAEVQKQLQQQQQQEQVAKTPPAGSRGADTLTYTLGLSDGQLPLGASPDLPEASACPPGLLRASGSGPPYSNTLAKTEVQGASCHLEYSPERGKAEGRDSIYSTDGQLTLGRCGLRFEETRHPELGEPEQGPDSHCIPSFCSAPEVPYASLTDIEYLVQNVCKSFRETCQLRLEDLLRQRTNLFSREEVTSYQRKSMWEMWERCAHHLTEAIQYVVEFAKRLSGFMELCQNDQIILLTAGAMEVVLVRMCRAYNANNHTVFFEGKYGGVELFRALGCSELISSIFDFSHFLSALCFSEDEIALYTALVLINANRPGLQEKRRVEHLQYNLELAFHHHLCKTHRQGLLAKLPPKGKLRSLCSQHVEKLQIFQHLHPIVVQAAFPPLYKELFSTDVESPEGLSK
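Luciferase reporter read in Schneider cells carrying Gal4-RORγ (mouse) and UAS-Photinus luciferase; cells given compound 1 h before 700 uM copper sulfate induction, then incubated 20 h at ambient temperature.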
Gal4-VP16 FLuc – Gal4-VP16 reporter inhibition counter-screen. Drosophila S2 Gal4-VP16 UAS-luciferase, luminescence, 20 h. Potency, µM (highest dose often 53.6 µM), without a hit: at the top dose activity, negative = inhibition, usual class: inhibitors. 310,000 compounds, 3.5% hits. AID 2546;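 also: Gal4-VP16 expression switched on by copper sulfate through the metallothionein promoter; potency is read from the fitted curve at half-maximal effect; % is scaled to controls: 0 for no effect and ±100 for the full control effect; nearly all actives have a fitted effect of over 50% in size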
a7 integrin act – activates integrin-mediated alleviation for muscular dystrophy. alpha7betagal myoblasts, beta-gal FDG fluorescence, 48 h. Potency, µM (doses to about 38.3 µM), inactives show at the top dose activation, hits mostly activators. 350,000 compounds, 0.064% hits. AID 624291;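 also: potency is read from the fitted curve at half-maximal effect; 100% = response of the positive control SU9516; nearly all actives have a fitted effect of over 60% in size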
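Alpha7betagal+/- myoblasts (passage 13) were plated 16-24 hr, then exposed to compounds (1:260 dilution of DMSO stock) for 48 hours at 37C. After MPER lysis, β-galactosidase reporter activity was read as FDG fluorescence (ex 480/em 540) after 30 minutes.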
Giardia killer – kills Giardia lamblia; Giardia lamblia trophozoite viability; activity change, % at 7.66 µM, hits read low; 340,000 compounds, 0.15% hits; in the data active = activity change below about -80%; inconclusive = between about -30% and that limit;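 also: parasites exposed to compound for two days anaerobically before the ATP read; % is scaled to controls: 0 for no effect and ±100 for the full control effect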
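Each well holds 100 Giardia trophozoites and compound. After two days (48 hrs) at 37 deg C in anaerobic conditions, ATP is quantified by luminescence.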
ERG-DNA inh – inhibitors of human ERG Ets domain-DNA interaction | P11308 | fluorescence polarization, His-ERG Ets domain / labelled DNA | Potency, µM (doses to about 76.9 µM), inactives show at the top dose FP activity, negative = inhibition, hits mostly inhibitors | 370,000 compounds, 0.028% hits | AID 624246; active = well fitted inhibition curve with a large enough effect in the polarisation, with a control signal flat; inconclusive = small, poorly fitted or top-dose-only effect, or effect the other way, or a change in a side signal; inactive = no such curve, though single readings can be large or run the other way; the % refers to the polarisation;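 also: polarization taken with two DNA probes labelled with fluorescein and Texas red; potency is read from the fitted curve at half-maximal effect; % of control where 0% means no effect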
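His-tagged ERG Ets domain (1 uM in the protein solution; 300mM KCl, 50mM Tris-HCl, 1mM EDTA, 1mM DTT, pH 7.5) received compound, then a probe mix of 5 nM fluorescein-DNA and 100nM Texas-615-DNA. Fluorescence polarization was read for both dyes.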
An asterisk follows results filed as active; u = inconclusive; x = no result given; [ ] = dose if it differs, or a comment. Unless noted, calls follow the shape of the dose curve; as a rule, active = well fitted curve in the direction sought with a large enough effect; inconclusive = small, poorly fitted or top-dose-only effect, or another doubt; inactive = no such curve, though single readings can be large; an effect the other way counts as inactive or inconclusive.

SMILES	RORgamma inh	Gal4-VP16 FLuc	a7 integrin act	Giardia killer	ERG-DNA inh
CCN1CCCc2cc(CN(CCN3CCOCC3)C(=S)Nc3cccc(C)c3)ccc21	6.31µM*	-2.5%[10 µM]	-16.7%	-9.0	-12.2%
NC(=O)N/N=C/c1ccc([N+](=O)[O-])o1	-21.9%[10 µM]	u	x	u	21.5%
S=c1[nH]nc(-c2ccncc2)n1/N=C/c1cccc(Cl)c1	4.47µM*	-23.4%	u	-16.0	-4.6%
Cn1c(CSc2nc3ccccc3n2C)nc2ccccc21	10µM*	-22.6%	-2.3%	9.5	7.3%
CCC(C)(C)NC(=O)C(c1ccc(C)o1)N(Cc1ccc2c(c1)OCO2)C(=O)c1snc(C(N)=O)c1N (centres undefined)	1.9%	-3.4%	-11.5%	-20.3	-0.2%
O=C(N/N=C\c1ccc(Cl)s1)c1ccc(Cn2cccn2)o1	10µM*	-97.9%	4.0%	-1.3	-0.5%
Cc1cc(NC(=O)CCN2C(=O)/C(=C\c3ccccc3Cl)SC2=S)no1	-29.3%	-13.8%	u	-18.6	32.2%
CC(C)(C)c1ccc(C(=O)NC(=S)N2CCCCCC2)cc1	0.282µM*	0.501µM*	-21.3%	3.7	-5.2%
O=C(NC1=NCCS1)c1cccc(OC(F)F)c1	11.2µM*	-29.0%	5.7%	5.9	15.8%
CCCCNC(=S)Nc1ccc(-c2nc3ccc(C)cc3s2)cc1	3.16µM*	u	1.0%	-26.3	1.7%
CC(=N\NC(=O)c1ccccc1)/C(=N/O)C(=O)Nc1ccccc1	5.01µM*	u	5.2%	11.7	-4.3%
Cc1c(Cl)cccc1NC(=O)C(=O)NNC(=O)c1ccccc1F	14.1µM*	u	0.0%	-3.9	8.6%
Cc1cccc(-n2ncc3c2CCCC3NC(=O)c2ccncc2)c1C (centres undefined)	x	x	-10.5%	x	x
COc1ccc(Cl)cc1C(=O)NNC(=S)NC(=O)c1cc(-c2ccc(Cl)cc2)nc2ccccc12	1.26µM*	u	12.9%	4.3	0.2%
CC(C)CN1C(=O)NC(NS(=O)(=O)c2ccc(N)cc2)(C(F)(F)F)C1=O (centres undefined)	-2.2%	-10.9%	-2.2%	5.8	-10.0%
COC(=O)c1ccccc1NC(=O)N1CCN(Cc2ccco2)CC1	34.2%	18.4%	20.9%	u	-2.6%
Cc1cc(SCNC(=O)c2ccccc2)nc(C(C)C)n1	12.6µM*	u	16.4%	27.7	-1.8%
O=C(COc1ccc(Cl)cc1Cl)N/N=C/c1ccc(OC2OC(CO)C(O)C(O)C2O)cc1 (centres undefined)	11.2µM*	3.6%	22.1%	-2.8	-1.0%
CCc1ccc(NS(=O)(=O)c2ccc(OC)c(C)c2)cc1	-44.4%	u	-2.0%	-11.7	-6.8%
CCC1CC=CC2C1C(=O)N(Cc1ccccc1)C2c1ccc(OC)c(Cl)c1 (centres undefined)	24.7%	u	x	-25.4	x
C/C(Cn1cnc([N+](=O)[O-])n1)=N\NC(=O)c1ccc(O)cc1O	0.199µM*	u	5.3%	3.9	8.6%
O=C(CC(Nc1ccccc1Cl)C(=O)O)c1ccccc1 (centres undefined)	7.08µM*	27.4%[10 µM]	-365.4%	-5.2	-2.4%
Cc1cc(=O)[nH]c(N=N/C(=N/Nc2ccccc2C)c2ccccc2)n1	2.51µM*	5.01µM*	-2.3%	-23.3	4.4%
Oc1cccc(NC(=S)N=Nc2c(O)[nH]c3ccccc23)c1	15.1%	-3.0%	0.0%	2.2	9.9%
COc1ccc([C@H]2CN(CCc3ccccc3)C(=O)[C@@H]2CC(=O)Nc2ccccc2)cc1	x	x	23.2%	x	x
SMILES	RORgamma inh	Gal4-VP16 FLuc	a7 integrin act	Giardia killer	ERG-DNA inh
COC(=O)Cc1ccc(NC(=S)NCc2cccc(OC)c2)cc1	12.6µM*	8.1%[10 µM]	-7.8%	13.0	-1.9%
c1ccncc1	11.5%	-6.4%	x	x	x
CSc1ccccc1NS(=O)(=O)c1cccc2nonc12	11.2µM*	-18.0%	-8.0%	5.9	3.3%
O=C(CSc1nc2ccccc2c(=O)n1Cc1ccc(F)cc1)NCc1cccs1	2.82µM*	5.01µM*	-9.0%	-1.5	1.6%
CC[C@@H](C)C(NC(=O)OC(C)(C)C)c1cn([C@@H](CCC(=O)OC(C)(C)C)C(=O)N2CCN(C(=O)OC(C)(C)C)CC2)nn1 (some centres undefined)	0.4%	-5.9%	-2.7%	-19.5	-3.3%
CCOc1ccccc1C(=O)NCC(c1ccc(N(C)C)cc1)N1CCc2ccccc21 (centres undefined)	x	x	x	x	2.4%
CC(=O)OC[C@H]1O[C@@H](O/N=C(\C)CCN2CCCc3nc(C)c(C)cc32)[C@H](OC(C)=O)[C@@H](OC(C)=O)[C@H]1OC(C)=O	-0.7%[10 µM]	-3.0%[10 µM]	x	x	x
Cc1cc(Br)ccc1NC(=O)CNC(=O)CN(C)Cc1nc2ccccc2c(=O)[nH]1	12.6µM*	-29.9%	-21.3%	-11.8	x
CN(C)c1ccc(/C=N\NC(=O)c2csnn2)cc1	u	17.8µM*	19.6%	2.7	5.7%
CC(C)CC(CSc1ccc(Br)cc1)N1CCN(C)CCC1=O (centres undefined)	1.1%	-11.1%	x	24.8	x
Cc1cccc(-c2n[nH]c(=S)n2/N=C/c2ccco2)c1	8.91µM*	u	-33.5%	u	2.1%
CCCOc1cccc(C2c3c(oc4ccc(F)cc4c3=O)C(=O)N2CCCN2CCOCC2)c1 (centres undefined)	x	x	x	x	4.6%
COc1ccc(-c2n[nH]c(=S)n2-c2ccccc2C)cc1OC	11.2µM*	u	-10.0%	3.2	7.0%
COc1ccccc1C(=O)NCCN1CCN(c2ccccc2)CC1	-31.7%	-1.0%	13.1%	3.8	0.1%
CC1=NNC(=O)/C1=C\c1cn(-c2ccccc2)nc1-c1cccs1	u	4.47µM*	-69.3%	1.0	1.6%
Cc1cccc(-c2noc(CCC(=O)Nc3ccc(C(N)=O)cc3)n2)c1	-6.9%	-5.8%	u	10.8	7.0%
Cc1cccc(Nc2n[nH]c(=S)s2)c1C	u	-13.3%	7.2%	-1.2	x
COc1cc(/C=C(\C#N)c2nc3ccccc3[nH]2)ccc1OCc1cccc(C(F)(F)F)c1	x	x	x	x	-1.2%
CCCC[C@H]1C2=C3[C@@H](CC(C(=O)OC)=C[C@@H](C(=O)OC)[C@H]3C(C)(C)C2=O)n2c(=O)n(C)c(=O)n21	34.2%	-2.1%	x	-3.7	x
CCc1ccc(C2C(C(=O)O)c3ccccc3C(=O)N2C)cc1 (centres undefined)	-6.1%	10.4%	-14.8%	-4.3	x
CCn1cc(S(=O)(=O)N2CCCC2)cn1	-2.8%	-2.3%	15.6%	-5.1	-4.5%
CC1=C(C(=O)Nc2cccnc2)C(c2ccccc2)n2nc(-c3ccc(O)cc3)nc2N1 (centres undefined)	x	x	x	x	-0.6%
Fc1ccccc1CN1CCCN(C(=S)Nc2cccc(Cl)c2)C1	7.08µM*	u	-10.4%	-2.7	4.4%
OCCOCCn1c(C(CO)Nc2nc(-c3cccc(Br)c3)cs2)nc2ccccc21 (centres undefined)	x	x	-0.2%	2.0	6.6%
CCC1CCCCN1S(=O)(=O)c1ccc(NC(=O)c2nc(S(C)(=O)=O)ncc2Cl)cc1 (centres undefined)	3.16µM*	3.98µM*	-74.1%	-3.1	13.2%
C/C(CC(=O)Nc1ccc(N(C)C)cc1)=N\NC(=O)c1ccccc1O	23.4%[1.91 µM]	u	-1.2%	-8.0	6.4%
Cc1ccc(C)c(N2CCN(C(=O)CN3C(=O)CSc4c3c(C)nn4-c3ccccc3)CC2)c1	x	x	x	x	-1.4%
COc1cccc(CNC(=S)Nc2cc(OC)ccc2OC)c1	12.6µM*	u	-16.7%	-7.0	-0.7%
CC(=O)OC[C@@H]1O[C@H](CCON=C(C)C)C=C[C@@H]1OC(C)=O	0.0%[10 µM]	-7.3%[10 µM]	x	x	x

Screening results as filed in PubChem BioAssay.
